EPAC2 agonist: agonists of human EPAC2 (RAPGEF4). Potency, µM (series often up to 154 µM), inactives show at the top dose activation, usual class: activators. 0.079% of 360,000 active. Q8WZA2. EPAC2 activation, biochemical qHTS; response scale: 100% = 6.5 mM cAMP response; note: nearly all actives have a fitted effect of over 50% in size
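Compounds were added across a concentration range to EPAC2 (100 nM), RAP1B-BODIPY-GDP (250 nM) and GDP (50 uM). After 5 min at room temperature, fluorescence was recorded at 5-min intervals for 30 min.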
EPAC2 antagonist: antagonists of human EPAC2. EPAC2 GEF exchange of Rap1B-BODIPY-GDP, fluorescence. Potency, µM (titrated, usually from 114 µM), for the others: top-dose activity, negative = inhibition, usual class: inhibitors. 0.18% of 360,000 active. AID 720708. Q8WZA2; note: % is set by controls: 0 for no effect and ±100 for the full control effect; nearly all actives have a fitted effect of over 45% in size
EPAC1 antag: blocks human EPAC1 exchange factor; AID 720709; EPAC1 GEF assay, Rap1b-BODIPY-GDP exchange fluorescence; 0.14% of 360,000 active; Potency, µM (series often up to 115 µM), inactives show top-dose activity change, negative = inhibition, usual class: inhibitors; O95398;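 note: plate controls were vehicle for no effect and positive control for full effect; nearly all actives have a fitted effect of over 50% in size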
Target sequence (O95398 whole entry, looked up): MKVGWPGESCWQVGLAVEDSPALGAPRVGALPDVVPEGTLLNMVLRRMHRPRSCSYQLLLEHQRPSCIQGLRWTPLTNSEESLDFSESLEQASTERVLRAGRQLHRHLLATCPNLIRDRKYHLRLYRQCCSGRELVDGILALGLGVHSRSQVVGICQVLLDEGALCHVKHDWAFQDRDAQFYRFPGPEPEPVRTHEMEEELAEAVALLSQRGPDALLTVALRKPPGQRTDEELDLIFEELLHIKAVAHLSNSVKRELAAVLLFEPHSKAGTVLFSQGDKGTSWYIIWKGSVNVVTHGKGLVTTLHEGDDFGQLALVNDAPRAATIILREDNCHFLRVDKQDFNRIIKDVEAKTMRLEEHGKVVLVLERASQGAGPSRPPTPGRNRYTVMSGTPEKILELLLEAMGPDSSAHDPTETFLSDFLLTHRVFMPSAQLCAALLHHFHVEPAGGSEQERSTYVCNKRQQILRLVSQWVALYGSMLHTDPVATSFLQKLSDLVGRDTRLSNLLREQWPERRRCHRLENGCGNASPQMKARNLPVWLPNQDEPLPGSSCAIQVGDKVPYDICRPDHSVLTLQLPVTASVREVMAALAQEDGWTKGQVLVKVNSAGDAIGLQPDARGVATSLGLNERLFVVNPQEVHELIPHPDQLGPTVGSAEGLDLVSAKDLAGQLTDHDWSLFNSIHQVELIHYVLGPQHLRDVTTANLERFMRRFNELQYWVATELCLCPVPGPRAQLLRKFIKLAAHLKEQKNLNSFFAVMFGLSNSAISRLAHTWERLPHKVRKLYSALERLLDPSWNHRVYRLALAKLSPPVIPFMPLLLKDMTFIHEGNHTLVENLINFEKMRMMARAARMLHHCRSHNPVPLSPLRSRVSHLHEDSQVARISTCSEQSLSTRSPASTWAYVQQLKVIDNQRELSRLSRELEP
B2AR arrestin: beta2AR (human) beta-arrestin recruitment activity | beta-arrestin recruitment to beta2AR, cell-based reporter | Potency, µM (doses to about 46.1 µM), for inactives: at the top dose activation, most hits filed as activators | 0.02% of 330,000 active | AID 492947;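 note: 0% = DMSO controls and full agonism = EC100 isoproterenol or metaproterenol; nearly all actives have a fitted effect of over 65% in size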
EPAC1 ag: EPAC1 (human) agonism; EPAC1 agonist qHTS, biochemical assay; response scale: 100% = response to 6.5 mM cAMP; Potency, µM (series often up to 154 µM), inactives show at the highest dose activation, actives largely listed as activators; 0.073% of 360,000 active; AID 720707; note: nearly all actives have a fitted effect of over 60% in size
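Nucleotide exchange assay: 100 nM EPAC1 with 250 nM Rap1B loaded with BODIPY-GDP and 50 uM GDP, room temperature. Fluorescence (480/540 nm) read every 5 min for 30 min; signal change normalized to 6.5 mM cAMP as full agonist.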
* hit, by the source's call; u = inconclusive; x = no result given. The list is not random: actives were taken first. Their share in the collection is about 0.4%. Calls come from the whole dose curve; as a rule, active = well fitted curve in the direction sought with a large enough effect; inconclusive = small, poorly fitted or top-dose-only effect, or another doubt; inactive = no such curve, though single readings can be large; an effect the other way counts as inactive or inconclusive. Potency is the fitted concentration of half-maximal effect.

SMILES | EPAC2 agonist | EPAC2 antagonist | EPAC1 antag | B2AR arrestin | EPAC1 ag
O=C(N/N=C/c1ccc(OC(=O)c2ccccc2Cl)cc1)c1ccccn1 | 1% | 9% | -1% | -1% | -20%
O=C(O)C(c1ccccc1)N1C(=O)/C(=C/c2cccs2)SC1=S (stereo unspecified) | -11% | 56µM* | -18% | 0% | -2%
N=c1c(S(=O)(=O)c2ccc(Br)cc2)cc2c(=O)n3ccccc3nc2n1C1CCCC1 | -1% | 79µM* | -6% | 0% | 1%
CCCCCCCCN1C(=O)[C@H](CC(=O)NCCCOC)C[C@@]2(C(=O)OCC)CCCC=C12 | -6% | -22% | -21% | x | -22%
CC(=O)N1CCc2c(sc(NC(=O)CS(=O)(=O)c3ccc(F)cc3)c2C(N)=O)C1 | 3% | 5% | 1% | -1% | 126µM*
Cc1cc2nc(-c3ccccc3)c(Cc3ccccc3)n2c(C)c1Br | 0% | 8% | -12% | x | -22%
Cc1nc(NC(=O)c2ccccc2)sc1-c1cc(C(=O)NCCO)nn1Cc1ccccc1 | 2% | 5% | 18% | x | 5%
N#CC1(NC(=O)CSc2nncn2-c2ccccc2F)CCCC1 | -6% | -2% | -6% | 0% | -1%
O=C(NNC(=S)Nc1ccccc1)c1cccc(Br)c1 | 5% | 7% | 7% | 0% | -13%
CCc1nc2c(OCc3c(C)noc3C)cccn2c1N(C=O)Cc1ccccc1 | 5% | 7% | -3% | x | 3%
Cc1oc(-c2ccccc2)nc1CS(=O)CC(=O)NC1CCCC1 (stereo unspecified) | 10% | 2% | -13% | 0% | -5%
CCOc1cc(S(=O)(=O)N(CC)CC)ccc1Cl | 2% | 40µM* | -4% | 0% | 6%
Cc1cccc(NC(=O)CSCC(=O)N(C)CCOc2ccc(Cl)cc2)c1 | 9% | -7% | -12% | 0% | 50µM*
CC1=Nc2nc(N3CCCCCC3)c(C#N)c3c4c(nc(c23)N1)N(c1ccc2ccccc2c1)C(=O)C4 | 2% | -8% | -18% | x | 1%
CN(N=Nc1ccc([N+](=O)[O-])cc1)c1ccccc1 | 100µM* | 347% | 79µM* | 0% | -793%
O=C(C[C@H]1C[C@@H]2c3cc(NC(=O)Nc4ccccc4F)ccc3O[C@@H]2[C@H](CO)O1)NCc1ccccn1 | 5% | 9% | 2% | x | -11%
Oc1ccccc1-c1nc(NCc2ccccc2)c2ccccc2n1 | 0% | 89µM* | u | 1% | -30%
CCOC(=O)CC[C@H](NC(=O)Cn1cnc2c(OCc3ccccc3)ncnc21)C(=O)OCC | 2% | -9% | -12% | 0% | -14%
CC1(C(=O)NS(=O)(=O)c2ccccc2Cl)CCN1C(=O)Cc1ccc(Cl)cc1Cl (stereo unspecified) | 3% | 4% | -2% | x | 8%
COc1ccc(/C(O)=C/C(=O)C(=O)NNC(=O)c2ccccc2)cc1 | 2% | 8% | 0% | 0% | 2%
COc1cc(/C=C2/SC(=S)N(CC(=O)O)C2=O)ccc1OC(=O)c1cccs1 | 12% | u | 79µM* | 3% | -8%
Nc1cccc(N2C(=O)c3cccc4c(N)ccc(c34)C2=O)c1 | 89µM* | 152% | 97% | -1% | 100µM*
CCCCN(C=O)c1c(CC)nc2ccc(C(=O)N3CCN(C(=O)c4ccco4)CC3)cn12 | 7% | -4% | -16% | x | -9%
O=[N+]([O-])c1cc(Cl)ccc1NCCc1ccccn1 | -3% | 56µM* | -14% | 0% | -2%
Cc1ccc(NC(=O)CSCC(=O)N(C)CCOc2ccc(Cl)cc2)cc1 | 0% | -15% | 1% | -1% | 6%
SMILES | EPAC2 agonist | EPAC2 antagonist | EPAC1 antag | B2AR arrestin | EPAC1 ag
CCOC(=O)C1CCCN(c2nc3ccccc3nc2C(C#N)C(=O)OC(C)C)C1 (stereo unspecified) | -2% | -29% | 89µM* | 0% | -54%
C=CCn1c(-c2ccccc2)c[nH]c1=S | 2% | -3% | -2% | u | 5%
CCOC(=O)C1=C(C)N=c2s/c(=C\c3ccc(OCC(=O)O)cc3)c(=O)n2C1c1ccc(OC(C)C)cc1 (stereo unspecified) | -29% | 3% | 56µM* | -1% | -10%
C=CCOc1c(Br)cc(/C=N/O)cc1OCC | -10% | u | -10% | 0% | -3%
CCN(CC)c1ccc2c(-c3ccc(S(=O)(=O)O)cc3S(=O)(=O)[O-])c3ccc(=[N+](CC)CC)cc-3oc2c1 | u | u | 32% | 0% | 63µM*
Nc1ncnc2c1nc(Sc1ccc(Cl)cc1)n2[C@@H]1O[C@@H]2COP(=O)(O)O[C@H]2[C@H]1O | u | 2.8µM* | u | x | u
COc1ccc([N+](=O)[O-])cc1NC(=S)Nc1ccccc1 | 7.9µM* | 6% | -2% | 0% | 0%
CCC1(CC)NC(=O)N(CC(=O)N2CCN(S(=O)(=O)c3cccc(F)c3)CC2)C1=O | -7% | 5% | -1% | -1% | 3%
O=C(Nc1cccc(O)c1)c1ccc2c(c1)C(=O)N(Cc1ccco1)C2=O | -3% | 1% | -4% | 0% | 4%
O=C(O)c1ccc(NC2=C/C(=N/S(=O)(=O)c3ccccc3)c3ccccc3C2=O)cc1 | 2% | u | u | 0% | -1%
Cc1cc(C)n(CCOc2ccc(Br)cc2)n1 | 4% | 35µM* | 12% | 1% | 9%
NC(=O)c1sc(=S)n2c1[nH]c(=O)c1sccc12 | -4% | 40µM* | u | 0% | 10%
Cn1nc(-c2ccc(C(=O)NCCO)cc2)c2ccccc2c1=O | 11% | -3% | -21% | 5.6µM* | 6%
C[C@H](CO)N1C[C@H](C)[C@@H](CN(C)C)Oc2c(NC(=O)CCC(F)(F)F)cccc2C1=O | -1% | 2% | -18% | -2% | -15%
COc1cc(/C=C2/SC(=S)N(Cc3ccccc3)C2=O)ccc1OS(C)(=O)=O | 19% | 0% | -26% | 0% | 6%
CCC(NC(C)C)C(O)c1ccc(O)c(O)c1 (stereo unspecified) | -3% | -8% | -2% | 3.2µM* | 6%
CC(=O)Nc1ccc(SC[C@H](C)CN2CC[C@H](C(C)(C)C)CCC2=O)cc1 | -12% | u | -3% | 0% | -11%
O=C1NN(c2ccc(Cl)cc2)C(=O)/C1=C\c1ccc(-c2cccc(C(=O)O)c2)o1 | 0% | -3% | u | 0% | 2%
O=C1NC(=Nc2ccccc2Cl)S/C1=C\c1cccc([N+](=O)[O-])c1 | 5% | -9% | -23% | 0% | 10%
Nc1c2c(=O)[nH]c(O)cc2nn1-c1ccccc1 | 10% | 7% | 89µM* | x | 13%
COc1ccccc1C(=O)Oc1ccc2c(c1)O/C(=C\c1ccncc1)C2=O | 7% | 6% | 24% | 0% | 100µM*
O=C(O)c1ccc(NC2=C/C(=N/S(=O)(=O)c3cccs3)c3ccccc3C2=O)cc1 | 18% | u | 50µM* | x | -18%
CCc1ccc(NC(=O)/C(C#N)=C/c2cc3ccc(C)cc3nc2N2CCOCC2)cc1 | 100µM* | 8% | 7% | -2% | -1%
COc1ccc(C(=O)N/N=C(\C)c2ccc3c(c2)C2C=CCC2C(c2ccccc2)N3)cc1 (stereo unspecified) | 1% | -4% | u | 7% | -1%
C/C(=N\NS(=O)(=O)c1ccccc1)c1cc(Cl)cc(Cl)c1O | 4% | u | 18µM* | -1% | -11%
O=C1c2ccccc2C(O)N1Cc1ccco1 (stereo unspecified) | 1% | 3% | 3% | -1% | 2%

Screens as filed in PubChem.
